# Among all 200,000 compounds or so, about 18,000 (9%) were called active. The sample holds actives, similar compounds and a random draw of the others, so the mix is not that of the screen. Cut-off read from the data, not from the text of the source: active = inhibition above about 50%; inactive = the rest.
# Test: antileishmanial activity against promastigotes – primary screen (AID 1063);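 note: promastigotes grown with compound for 44 hours at 28 °C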
# Settings: Leishmania major promastigotes, resazurin fluorescence viability; at 10 µM; hits give high values
row,SMILES,inhibition
1,CCC(=O)N1CCC(C(N)=O)(N2CCCCC2)CC1,0.56% (inactive)
2,C=CCNCCCCOc1ccccc1,34.8% (inactive)
3,Cc1cccc(N(C(=O)Cc2cccs2)C(C(=O)NCc2ccco2)c2ccncc2)c1 (stereo unspecified),6.9% (inactive)
4,C=CCn1c(CC(=O)Nc2cccc(OC)c2)nnc1SCC(=O)NC1CCCCC1,-2.71% (inactive)
5,O=C(CN1CCN(c2ccc(F)cc2)CC1)Nc1cccc(C(F)(F)F)c1,-7.62% (inactive)
6,O=C(CN1CCN(c2ccc(Cl)cc2)CC1)NCc1cccs1,-4.73% (inactive)
7,CCOC(=O)c1cnn(Cc2ccccc2Cl)c1N,0.00878% (inactive)
8,O=C(NNC(=O)C1C2CCC(C2)C1C(=O)O)c1ccc(Cl)cc1 (stereo unspecified),-5.41% (inactive)
9,Cc1cccc(CN2CCN(Cc3cnn(-c4ccccc4F)c3)CC2CCO)n1 (stereo unspecified),3.31% (inactive)
10,Cc1ccc(-c2nnc(SCC(=O)N/N=C/c3cccs3)n2-c2ccc(C)cc2)cc1,32% (inactive)
11,CCn1cc(C(=O)NCCCN2CCCCCC2)c(=O)c2cc(S(=O)(=O)N3CCc4ccccc4C3)ccc21,89.7% (active)
12,O=[N+]([O-])c1ccc2oc(-c3cccc(O)c3)nc2c1,-1.6% (inactive)
13,CC(=O)c1ccc(S(=O)(=O)Nc2ccc(C(=O)NCC(c3ccccc3)N(C)C)cc2)cc1 (stereo unspecified),0.26% (inactive)
14,Cc1nc2ccccn2c1C(=O)NN=C1CCN(C)CC1,35.4% (inactive)
15,CC(=O)NCCc1nc2cc(NC(=O)c3ccccc3)ccc2n1C,-4.08% (inactive)
16,C/C(=N\NC(=O)NC1CCCCC1)c1ccc(OC(F)F)cc1OC(F)F,46.4% (inactive)
17,N#Cc1ccc(CSc2nnc3ccccn23)cc1,-3.72% (inactive)
18,COc1ccc(Cc2n[nH]c(=S)n2NC(=O)Nc2ccc(C)cc2)cc1,-2.58% (inactive)
19,CCOc1ccc(-n2cnnn2)cc1S(=O)(=O)N1CCC(C)CC1C (stereo unspecified),-5.29% (inactive)
20,CCN(CC)c1ccc(C(=O)c2cnc(/N=C/N(C)C)s2)cc1,0.96% (inactive)
21,COc1cc(OC)nc(N/N=C(\c2ccccc2)c2ccncc2)n1,-5.12% (inactive)
22,Cc1cccc(C(=O)OCC(=O)NCC(C)C)c1O,-1.6% (inactive)
23,Fc1ccccc1Cn1cnc(NC(=S)NCCc2ccccc2)n1,-2.69% (inactive)
24,COC(=O)C1=C(C)N(c2ccc(Br)cc2)C(=O)/C1=C\c1ccco1,24.7% (inactive)

row,SMILES,inhibition
1,OCCNCc1cccc(OCc2ccccc2Cl)c1,88.8% (active)
2,Cc1ccc(C(C)C)cc1OCCN1CCCC1,92.5% (active)
3,CCc1ccccc1N(CC(=O)NCCSCc1ccco1)S(C)(=O)=O,-4.33% (inactive)
4,COc1ccc(OC)c(C(=O)c2ccc(C(=O)N3CCN(Cc4csc(C)n4)CC3)cc2)c1,-0.79% (inactive)
5,CN(C)c1nc(-c2cccnc2)nc(-c2ccc(Cl)cc2)c1C#N,8.3% (inactive)
6,O=C(c1ccccc1)N1CCN(c2ccc([N+](=O)[O-])c(NCc3ccco3)c2)CC1,65.6% (active)
7,COc1ccc(CCCc2nnc(SCc3nc4ccccc4c(=O)[nH]3)n2C)cc1,-4.22% (inactive)
8,Cc1cc(C(=O)CSc2nc(N)cc(=O)[nH]2)c(C)n1-c1cccc(F)c1,23.6% (inactive)
9,Cc1ccc(OCC(=O)Nc2ccc(S(=O)(=O)Nc3ccccn3)cc2)cc1,-4.12% (inactive)
10,CCCOc1ccc(C(=O)C(CCC(CNCC)C(=O)c2ccc(OCCC)cc2)CNCC)cc1 (stereo unspecified),100% (active)
11,Cc1cc(C2=NNC(=Nc3ccc(S(=O)(=O)N4CCOCC4)cc3)SC2)c(C)n1CC1CCCO1 (stereo unspecified),-7.5% (inactive)
12,Cc1noc(C)c1CCC(=O)O,-0.11% (inactive)
13,O=C(c1cccs1)N1CCN(C(=O)N2CCOCC2)CC1,-6.96% (inactive)
14,O=C(Nc1ccc2nccnc2c1)c1ccco1,-6.2% (inactive)
15,O=C1CN(C(=O)COC(=O)c2cnc(Cl)c(Cl)c2)c2ccccc2N1,-5.42% (inactive)
16,O=C(CSc1ccsc1[N+](=O)[O-])N1CCCCC1,14.2% (inactive)
17,COc1ccc2nc(Nc3nc4ccc(NC(C)=O)cc4s3)sc2c1,6.91% (inactive)
18,Cc1ccc(NC(=O)COc2ccc(-n3ccnc3)cc2)cc1Cl,86.5% (active)
19,CCc1cccc(NC(=O)CCC(=O)O)c1,52.3% (active)
20,Cc1c(Br)c([N+](=O)[O-])nn1CC(=O)N1CCN(Cc2ccccc2)CC1,0.53% (inactive)
21,CN(C)/N=C/c1cn(-c2ccccc2)nc1-c1cccnc1,13.5% (inactive)
22,C=CCn1c2ccccc2c2nnc(SCc3[nH]c(=O)[nH]c3C(=O)CCCCC(=O)OCC)nc21,4.8% (inactive)
23,Cc1nc(N2CCN(c3ccccn3)CC2)c2c(C)c(C(=O)Nc3ccc(F)cc3)sc2n1,43.6% (inactive)
24,C=C(C)CNC(=S)N/N=C/c1ccccc1OCC(=O)O,-1.38% (inactive)

row,SMILES,inhibition
1,COc1ccc(CN2CCNC(=O)C2CC(=O)N(C)Cc2ccccn2)cc1OC (stereo unspecified),0.79% (inactive)
2,Nn1cnnc1N/N=C/c1cc([N+](=O)[O-])c(Cl)cc1Cl,64.3% (active)
3,CCN(CCCNC(=O)CSc1cc(=O)n(C)c2cc(Cl)ccc12)Cc1ccccc1,20.1% (inactive)
4,O=C(NCc1ccc(Cl)cc1)NCc1ccc(Cl)cc1,-7.12% (inactive)
5,Cc1csc(NC(=O)CSc2ccc(-c3ccc(F)cc3)nn2)n1,7.99% (inactive)
6,CC1(C)CC(=O)c2c(n(S(=O)(=O)c3ccccc3)c3ccc(NS(=O)(=O)c4ccccc4)cc23)C1,98.6% (active)
7,O=c1[nH]c2cccnc2n(CCNc2ncc(C(F)(F)F)cc2Cl)c1=O,-4.9% (inactive)
8,CCOc1ccc(-c2n[nH]c(=S)n2/N=C/c2cc3c(cc2[N+](=O)[O-])OCO3)cc1,52.8% (active)
9,Cc1cccc(C)c1NC(=O)c1ccc(CN2CCc3ccccc3C2)cc1,73.9% (active)
10,Cc1cc(=O)n2[nH]c(-c3sccc3-n3c(C)ccc3C)cc2n1,-1.8% (inactive)
11,CC1=NN(C(=O)CCCc2ccccc2)C(O)(C(F)(F)F)C1 (stereo unspecified),-11.2% (inactive)
12,CCCNS(=O)(=O)c1ccc(CCC(=O)N2CCCC2)cc1,1% (inactive)
13,Cc1nn(CC(=O)Nc2ccc(N(C)C)cc2)c(C)c1[N+](=O)[O-],0.03% (inactive)
14,COc1ccc(C/C(C)=N/NC(=O)c2ccncc2)cc1,-6.69% (inactive)
15,CC(=O)Nc1ccc(Nc2c3ccccc3nc3ccccc23)cc1,101% (active)
16,O=S(=O)(/N=C(/Nc1ccccc1)c1ccccc1)c1cccs1,1.04% (inactive)
17,COc1cccc(CN2CCNC(=O)C2CC(=O)N(C)CCc2ccccn2)c1 (stereo unspecified),1.29% (inactive)
18,COc1ccc(C(=O)Nc2ccc(CN3CCOCC3)cc2)cc1,0.71% (inactive)
19,Cc1ccc(NC(=O)c2ccc(S(=O)(=O)NCC3CCCO3)cc2)cc1C (stereo unspecified),12.2% (inactive)
20,Cc1ccc(NC(=S)N(CCCN2CCCC2)Cc2cccn2Cc2ccc(Cl)cc2)cc1,99.7% (active)
21,CC(=O)Nc1ccc(/C=N/NC(=O)c2cccs2)cc1,-2.65% (inactive)
22,COc1ccc(C2SCCN2S(=O)(=O)c2ccccc2)cc1OC (stereo unspecified),22.3% (inactive)
23,Cc1cc(N2CCN(S(=O)(=O)c3ccc(C)c(C)c3)CC2)c2ccccc2n1,98.6% (active)
24,O=c1[nH]c(CN2CCN(S(=O)(=O)c3ccc4c(c3)OCCO4)CC2)nc2sc3c(c12)CCCC3,26.5% (inactive)

row,SMILES,inhibition
1,CC1CCN(C(=S)c2cccc([N+](=O)[O-])c2)CC1,-0.83% (inactive)
2,CC(C)CCN1CCN(C/C=C/c2ccco2)CC1CCO (stereo unspecified),5.83% (inactive)
3,CN1C(=O)C(CC(=O)Nc2ccccc2)S/C1=N/c1nccs1 (stereo unspecified),-4.38% (inactive)
4,Cc1ccc2c(c1)C(O)(CC(=O)c1cccc(-n3cccc3)c1)C(=O)N2 (stereo unspecified),0.06% (inactive)
5,Cn1ccc(=NC=C(C#N)C#N)c2ccccc21,7.93% (inactive)
6,CCOc1ccccc1C1CC(c2cccc(NS(C)(=O)=O)c2)=NN1C(=O)c1ccccc1 (stereo unspecified),2.04% (inactive)
7,COc1ccc(OCCCn2cccc2/C=C2/C(=N)N3OC(C)=CC3=NC2=O)cc1,21.9% (inactive)
8,CCS(=O)(=O)C1=NSC2=NC(=O)/C(=C\c3cc(C)n(-c4cccc(OC)c4)c3C)C(=N)N21,-2.58% (inactive)
9,O=C(COC(=O)c1ccc(O)cc1)Nc1nccs1,3.69% (inactive)
10,COc1ccc2c(c1)C=CC1(O2)N(CCO)c2ccccc2C1(C)C (stereo unspecified),99.2% (active)
11,O=C(NCCCN1CCOCC1)c1ccc(N2CCCC2)c([N+](=O)[O-])c1,-1.2% (inactive)
12,O=c1cnnc(Nc2ccccc2)[nH]1,-6.97% (inactive)
13,CC(=O)Nc1ccc(S(=O)(=O)Oc2ccc(/C=N/N=C3/NC(=O)C(CC(=O)O)S3)cc2)cc1 (stereo unspecified),-13.1% (inactive)
14,COc1ccccc1-c1cc(C(=O)NCCCn2ccnc2)no1,6.26% (inactive)
15,COc1cc(N2C(=O)c3ccccc3C2=O)c(Cl)cc1C(=O)OCC(=O)N1CCOCC1,16.7% (inactive)
16,CCOCCCN(C(=O)Cn1nnc(-c2ccc(OC)c(OC)c2)n1)C(CC)C(=O)NC1CCCC1 (stereo unspecified),-1.34% (inactive)
17,COc1ccc(-n2nc(C(=O)Nc3cc(OC)c(OC)c(OC)c3)c3ccccc3c2=O)c(OC)c1,0.87% (inactive)
18,Cc1nnc(SCC(=O)N2c3ccccc3C(C)(c3ccc(Cl)cc3)CC2(C)C)s1 (stereo unspecified),56.6% (active)
19,O=C(ON=C1CCN(S(=O)(=O)c2ccccc2)CC1)c1ccc(Cl)cc1,-6.64% (inactive)
20,CC(=O)NC1=NN(C(C)=O)C(C)(c2ccc(C)cc2)S1 (stereo unspecified),63.1% (active)
21,Cc1ccc(NC(=S)N(Cc2ccco2)C(C)c2cccs2)cc1 (stereo unspecified),51.8% (active)
22,CCOC(=O)C1CCN(C(=O)C2(NC(=O)Nc3cccc(F)c3)CCCCC2)CC1,-15.2% (inactive)
23,CCn1cc(CNC(=O)c2cc([N+](=O)[O-])c(C)c([N+](=O)[O-])c2)cn1,18.8% (inactive)
24,COC(=O)CSc1nccc(-c2cccs2)n1,1.92% (inactive)

# Reference: PubChem BioAssay AID1063 (University of Pittsburgh Molecular Library Screening Center, 2008)
